{
  "source": "paper PMC11006913",
  "experiment_in_all_cases": "PBM; 200 nM protein, PBS",
  "conditions_in_all_cases": "dsDNA, one strand shown",
  "key": {"[1]": {"molecular_target": "HOXA7 (Homo sapiens, UniProt P31268 116-202)", "sequence (P31268 116-202)": "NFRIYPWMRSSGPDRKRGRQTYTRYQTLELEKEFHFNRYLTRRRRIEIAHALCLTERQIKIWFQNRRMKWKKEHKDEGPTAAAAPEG"}, "[2]": {"molecular_target": "HOXA2 (Homo sapiens, UniProt O43364 129-215, R185T)", "sequence (O43364 129-215 R185T)": "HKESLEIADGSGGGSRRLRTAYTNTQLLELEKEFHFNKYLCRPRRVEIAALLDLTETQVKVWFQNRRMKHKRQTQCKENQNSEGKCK"}, "[3]": {"molecular_target": "MSX2 (Homo sapiens, UniProt P35548 130-214, R199I)", "sequence (P35548 130-214 R199I)": "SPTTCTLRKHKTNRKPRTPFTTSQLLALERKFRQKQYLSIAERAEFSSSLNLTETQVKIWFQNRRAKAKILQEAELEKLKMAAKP"}, "[4]": {"molecular_target": "HOXA2 (Homo sapiens, UniProt O43364 129-215, R185K)", "sequence (O43364 129-215 R185K)": "as the sequence (O43364 129-215 R185T) above, with T57K counted along it"}, "[5]": {"molecular_target": "MSX2 (Homo sapiens, UniProt P35548 130-214)", "sequence (P35548 130-214)": "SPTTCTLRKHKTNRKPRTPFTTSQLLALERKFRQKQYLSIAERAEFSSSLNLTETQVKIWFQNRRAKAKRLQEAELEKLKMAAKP"}, "[6]": {"molecular_target": "MSX2 (Homo sapiens, UniProt P35548 130-214, F161Y)", "sequence (P35548 130-214 F161Y)": "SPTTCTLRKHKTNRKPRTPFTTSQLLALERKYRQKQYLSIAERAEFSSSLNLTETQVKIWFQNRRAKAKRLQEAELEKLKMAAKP"}, "[7]": {"molecular_target": "HOXA2 (Homo sapiens, UniProt O43364 129-215, Y150S)", "sequence (O43364 129-215 Y150S)": "as the sequence (O43364 129-215 R185T) above, with Y22S, T57R counted along it"}, "[8]": {"molecular_target": "HOXA7 (Homo sapiens, UniProt P31268 116-202, W177C)", "sequence (P31268 116-202 W177C)": "as the sequence (P31268 116-202) above, with W62C counted along it"}, "[9]": {"molecular_target": "HOXA2 (Homo sapiens, UniProt O43364 129-215)", "sequence (O43364 129-215)": "as the sequence (O43364 129-215 R185T) above, with T57R counted along it"}, "[10]": {"molecular_target": "HOXB6 (Homo sapiens, UniProt P17509 132-218, K202E)", "sequence (P17509 132-218 K202E)": "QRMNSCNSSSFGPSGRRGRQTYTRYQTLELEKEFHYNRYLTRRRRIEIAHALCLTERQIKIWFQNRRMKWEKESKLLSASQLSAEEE"}, "[11]": {"molecular_target": "PROP1 (Homo sapiens, UniProt O75360 56-141)", "sequence (O75360 56-141)": "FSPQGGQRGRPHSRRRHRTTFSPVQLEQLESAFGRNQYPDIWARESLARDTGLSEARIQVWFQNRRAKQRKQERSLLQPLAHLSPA"}, "[12]": {"molecular_target": "PROP1 (Homo sapiens, UniProt O75360 56-141, R99H)", "sequence (O75360 56-141 R99H)": "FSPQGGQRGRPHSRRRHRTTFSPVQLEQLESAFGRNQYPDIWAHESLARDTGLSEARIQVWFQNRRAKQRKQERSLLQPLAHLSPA"}, "[13]": {"molecular_target": "PROP1 (Homo sapiens, UniProt O75360 56-141, F88S)", "sequence (O75360 56-141 F88S)": "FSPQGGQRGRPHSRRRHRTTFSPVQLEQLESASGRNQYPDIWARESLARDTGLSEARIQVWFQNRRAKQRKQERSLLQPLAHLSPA"}, "[14]": {"molecular_target": "PITX2 (Homo sapiens, UniProt Q99697 72-157)"}, "[15]": {"molecular_target": "HOXA4 (Homo sapiens, UniProt Q00056 201-287, R217L)", "sequence (Q00056 201-287 R217L)": "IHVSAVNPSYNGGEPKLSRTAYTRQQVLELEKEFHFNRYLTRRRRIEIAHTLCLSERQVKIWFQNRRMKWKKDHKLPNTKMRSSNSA"}, "[16]": {"molecular_target": "HOXC10 (Homo sapiens, UniProt Q9NYD6 254-340, K271E)", "sequence (Q9NYD6 254-340 K271E)": "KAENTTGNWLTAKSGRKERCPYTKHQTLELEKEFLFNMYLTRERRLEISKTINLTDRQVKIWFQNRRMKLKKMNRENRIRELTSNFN"}, "[17]": {"molecular_target": "HOXA4 (Homo sapiens, UniProt Q00056 201-287, W262F)", "sequence (Q00056 201-287 W262F)": "as the sequence (Q00056 201-287 R217L) above, with L17R, W62F counted along it"}, "[18]": {"molecular_target": "HOXB6 (Homo sapiens, UniProt P17509 132-218)", "sequence (P17509 132-218)": "as the sequence (P17509 132-218 K202E) above, with E71K counted along it"}, "[19]": {"molecular_target": "HOXD13 (Homo sapiens, UniProt P35453 263-343, T313R)", "sequence (P35453 263-343 T313R)": "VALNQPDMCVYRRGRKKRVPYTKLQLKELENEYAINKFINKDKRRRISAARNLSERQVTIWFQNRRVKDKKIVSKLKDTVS"}, "[20]": {"molecular_target": "HOXD13 (Homo sapiens, UniProt P35453 263-343)", "sequence (P35453 263-343)": "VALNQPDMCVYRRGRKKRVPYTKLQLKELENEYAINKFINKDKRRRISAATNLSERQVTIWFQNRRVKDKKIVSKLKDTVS"}, "[21]": {"molecular_target": "VAX1 (Homo sapiens, UniProt Q5SQQ9 86-172)", "sequence (Q5SQQ9 86-172)": "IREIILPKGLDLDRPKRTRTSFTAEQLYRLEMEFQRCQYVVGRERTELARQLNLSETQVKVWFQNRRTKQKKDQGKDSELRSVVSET"}, "[22]": {"molecular_target": "HOXD13 (Homo sapiens, UniProt P35453 263-343, T313A)", "sequence (P35453 263-343 T313A)": "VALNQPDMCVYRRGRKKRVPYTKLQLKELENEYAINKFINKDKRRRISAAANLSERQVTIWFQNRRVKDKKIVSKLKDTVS"}, "[23]": {"molecular_target": "VAX1 (Homo sapiens, UniProt Q5SQQ9 86-172, T142I)", "sequence (Q5SQQ9 86-172 T142I)": "as the sequence (Q5SQQ9 86-172) above, with T57I counted along it"}, "[24]": {"molecular_target": "VAX1 (Homo sapiens, UniProt Q5SQQ9 86-172, K157R)", "sequence (Q5SQQ9 86-172 K157R)": "as the sequence (Q5SQQ9 86-172) above, with K72R counted along it"}},
  "data": [
    {"sequence": "GACCCTGC", "values": [
      {"measurement": "binding signal", "setting": "[1]", "value": "8.54 upbm affinity estimate (log intensity, higher = more binding, comparable within an allelic series)"},
      {"measurement": "binding signal", "setting": "[2]", "value": "7.03 upbm affinity estimate (log intensity, higher = more binding, comparable within an allelic series)"},
      {"measurement": "binding signal", "setting": "[3]", "value": "9.48 upbm affinity estimate (log intensity, higher = more binding, comparable within an allelic series)"},
      {"measurement": "binding signal", "setting": "[4]", "value": "10.3 upbm affinity estimate (log intensity, higher = more binding, comparable within an allelic series)"},
      {"measurement": "binding signal", "setting": "[5]", "value": "9.31 upbm affinity estimate (log intensity, higher = more binding, comparable within an allelic series)"},
      {"measurement": "binding signal", "setting": "[6]", "value": "9.36 upbm affinity estimate (log intensity, higher = more binding, comparable within an allelic series)"},
      {"measurement": "binding signal", "setting": "[7]", "value": "10.5 upbm affinity estimate (log intensity, higher = more binding, comparable within an allelic series)"},
      {"measurement": "binding signal", "setting": "[8]", "value": "8.43 upbm affinity estimate (log intensity, higher = more binding, comparable within an allelic series)"},
      {"measurement": "binding signal", "setting": "[9]", "value": "6.79 upbm affinity estimate (log intensity, higher = more binding, comparable within an allelic series)"}
    ]},
    {"sequence": "CATTATTA", "values": [
      {"measurement": "binding signal", "setting": "[1]", "value": "11.1 upbm affinity estimate (log intensity, higher = more binding, comparable within an allelic series)"},
      {"measurement": "binding signal", "setting": "[10]", "value": "10 upbm affinity estimate (log intensity, higher = more binding, comparable within an allelic series)"},
      {"measurement": "binding signal", "setting": "[8]", "value": "8.89 upbm affinity estimate (log intensity, higher = more binding, comparable within an allelic series)"}
    ]},
    {"sequence": "CGTTTATC", "values": [
      {"measurement": "binding signal", "setting": "[1]", "value": "9.65 upbm affinity estimate (log intensity, higher = more binding, comparable within an allelic series)"},
      {"measurement": "binding signal", "setting": "[11]", "value": "8.39 upbm affinity estimate (log intensity, higher = more binding, comparable within an allelic series)"},
      {"measurement": "binding signal", "setting": "[12]", "value": "7.9 upbm affinity estimate (log intensity, higher = more binding, comparable within an allelic series)"},
      {"measurement": "binding signal", "setting": "[13]", "value": "7.41 upbm affinity estimate (log intensity, higher = more binding, comparable within an allelic series)"},
      {"measurement": "binding signal", "setting": "[8]", "value": "8.89 upbm affinity estimate (log intensity, higher = more binding, comparable within an allelic series)"}
    ]},
    {"sequence": "GTATTTAA", "values": [
      {"measurement": "binding signal", "setting": "[1]", "value": "10.1 upbm affinity estimate (log intensity, higher = more binding, comparable within an allelic series)"},
      {"measurement": "binding signal", "setting": "[11]", "value": "9.2 upbm affinity estimate (log intensity, higher = more binding, comparable within an allelic series)"},
      {"measurement": "binding signal", "setting": "[12]", "value": "8.79 upbm affinity estimate (log intensity, higher = more binding, comparable within an allelic series)"},
      {"measurement": "binding signal", "setting": "[13]", "value": "7.52 upbm affinity estimate (log intensity, higher = more binding, comparable within an allelic series)"},
      {"measurement": "binding signal", "setting": "[8]", "value": "8.94 upbm affinity estimate (log intensity, higher = more binding, comparable within an allelic series)"}
    ]},
    {"sequence": "CTGCTTCA", "values": [
      {"measurement": "binding signal", "setting": "[1]", "value": "8.51 upbm affinity estimate (log intensity, higher = more binding, comparable within an allelic series)"},
      {"measurement": "binding signal", "setting": "[14]", "value": "7.83 upbm affinity estimate (log intensity, higher = more binding, comparable within an allelic series)"},
      {"measurement": "binding signal", "setting": "[8]", "value": "8.44 upbm affinity estimate (log intensity, higher = more binding, comparable within an allelic series)"}
    ]},
    {"sequence": "AGCTTTCC", "values": [
      {"measurement": "binding signal", "setting": "[1]", "value": "8.42 upbm affinity estimate (log intensity, higher = more binding, comparable within an allelic series)"},
      {"measurement": "binding signal", "setting": "[11]", "value": "6.7 upbm affinity estimate (log intensity, higher = more binding, comparable within an allelic series)"},
      {"measurement": "binding signal", "setting": "[12]", "value": "6.84 upbm affinity estimate (log intensity, higher = more binding, comparable within an allelic series)"},
      {"measurement": "binding signal", "setting": "[13]", "value": "7.01 upbm affinity estimate (log intensity, higher = more binding, comparable within an allelic series)"},
      {"measurement": "binding signal", "setting": "[8]", "value": "8.43 upbm affinity estimate (log intensity, higher = more binding, comparable within an allelic series)"}
    ]},
    {"sequence": "AATTACCT", "values": [
      {"measurement": "binding signal", "setting": "[1]", "value": "11.3 upbm affinity estimate (log intensity, higher = more binding, comparable within an allelic series)"},
      {"measurement": "binding signal", "setting": "[10]", "value": "9.87 upbm affinity estimate (log intensity, higher = more binding, comparable within an allelic series)"},
      {"measurement": "binding signal", "setting": "[15]", "value": "12.1 upbm affinity estimate (log intensity, higher = more binding, comparable within an allelic series)"},
      {"measurement": "binding signal", "setting": "[16]", "value": "11.9 upbm affinity estimate (log intensity, higher = more binding, comparable within an allelic series)"},
      {"measurement": "binding signal", "setting": "[6]", "value": "12.9 upbm affinity estimate (log intensity, higher = more binding, comparable within an allelic series)"},
      {"measurement": "binding signal", "setting": "[8]", "value": "8.74 upbm affinity estimate (log intensity, higher = more binding, comparable within an allelic series)"},
      {"measurement": "binding signal", "setting": "[17]", "value": "11.5 upbm affinity estimate (log intensity, higher = more binding, comparable within an allelic series)"},
      {"measurement": "binding signal", "setting": "[18]", "value": "11.8 upbm affinity estimate (log intensity, higher = more binding, comparable within an allelic series)"}
    ]},
    {"sequence": "AGGGCGGC", "values": [
      {"measurement": "binding signal", "setting": "[1]", "value": "8.44 upbm affinity estimate (log intensity, higher = more binding, comparable within an allelic series)"},
      {"measurement": "binding signal", "setting": "[19]", "value": "9.45 upbm affinity estimate (log intensity, higher = more binding, comparable within an allelic series)"},
      {"measurement": "binding signal", "setting": "[20]", "value": "9.52 upbm affinity estimate (log intensity, higher = more binding, comparable within an allelic series)"},
      {"measurement": "binding signal", "setting": "[21]", "value": "7.1 upbm affinity estimate (log intensity, higher = more binding, comparable within an allelic series)"},
      {"measurement": "binding signal", "setting": "[22]", "value": "9.5 upbm affinity estimate (log intensity, higher = more binding, comparable within an allelic series)"},
      {"measurement": "binding signal", "setting": "[23]", "value": "6.95 upbm affinity estimate (log intensity, higher = more binding, comparable within an allelic series)"},
      {"measurement": "binding signal", "setting": "[8]", "value": "8.27 upbm affinity estimate (log intensity, higher = more binding, comparable within an allelic series)"},
      {"measurement": "binding signal", "setting": "[24]", "value": "6.98 upbm affinity estimate (log intensity, higher = more binding, comparable within an allelic series)"}
    ]}
  ]
}
